Source: PubChem BioAssay
Sampled rows, rich in hits. Any-hit rate of the full collection: about 22%.
CYP2C9 act = activators of human CYP2C9; recombinant CYP2C9, luciferin-H conversion, luminescence; hits give high values; factor 1 = untreated enzyme, 0 = blocked; activation factor at 5 µM; hit rate 1.4% among 96,000;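 active means activation factor of 2 or more for CYP2C9 at a 5 µM dose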;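 further: 0 = sulfaphenazole-blocked wells and 1 = vehicle-only wells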
Target sequence (P11712 whole entry, looked up): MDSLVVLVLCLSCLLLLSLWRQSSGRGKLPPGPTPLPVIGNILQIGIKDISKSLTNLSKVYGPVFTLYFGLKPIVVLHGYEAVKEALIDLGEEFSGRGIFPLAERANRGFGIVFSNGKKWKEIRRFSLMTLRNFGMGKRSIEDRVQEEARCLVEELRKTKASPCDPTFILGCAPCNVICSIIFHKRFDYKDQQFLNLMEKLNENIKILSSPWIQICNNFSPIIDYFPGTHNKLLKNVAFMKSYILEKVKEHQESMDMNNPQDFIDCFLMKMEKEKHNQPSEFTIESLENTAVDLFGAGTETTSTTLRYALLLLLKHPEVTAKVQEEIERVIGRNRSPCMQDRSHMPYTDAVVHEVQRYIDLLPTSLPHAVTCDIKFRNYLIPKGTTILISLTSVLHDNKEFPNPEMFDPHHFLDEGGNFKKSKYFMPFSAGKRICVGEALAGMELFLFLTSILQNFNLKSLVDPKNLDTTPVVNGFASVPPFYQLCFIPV
CYP2C19 inh = human CYP2C19 inhibition; P33261; CYP2C19 Supersomes, luciferin-H EGE luminescence, 30 min; inhibition, % at 5 µM; hit rate 21% among 96,000; AID 778;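 active means CYP2C19 inhibition above a set limit at 5 µM in the primary screen, cut at about 50% in these data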;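 further: plate controls were negative control wells for no effect and 2.5 mM tranylcypromine positive control for full effect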
CYP2C19 act = increases human CYP2C19 enzyme activity; P33261; recombinant CYP2C19, luciferin-H EGE luminescence; hits give high values; 0 = fully inhibited enzyme, 1 = untreated enzyme; activation factor at 5 µM; 96,000 tested, under 10 active; AID 1025;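 active means activation factor of at least 2 at 5 µM in the primary screen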;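 further: 0 = wells with 2.5 mM tranylcypromine and 1 = vehicle-only wells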
CYP2C9 inhib = human CYP2C9 inhibition; inhibition, % at 5 µM; hit rate 20% among 96,000; CYP2C9 Supersomes, luciferin-H conversion, luminescence; P11712;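 active means blocking of liver enzyme CYP2C9 beyond about 50% at 5 µM, limit read from the data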
Measles CPE = protection of cells from measles virus. Measles virus-infected cells, CPE protection, absorbance. protection (pct of control), % at 4 µM. hit rate 1.5% among 140,000; in the data active means protection mostly above about 24%, no sharp cut-off; inactive means mostly below about 26%
* marks the source's active call; other numbers are inactive results; . = no result given.

SMILES	CYP2C9 act	CYP2C19 inh	CYP2C19 act	CYP2C9 inhib	Measles CPE
Cc1ccc(C)c(Cc2c(C)nc3c(C(=O)NCc4ccc5c(c4)OCO5)cnn3c2C)c1	0.1	42.9	0.6	86.6*	17.4
Cc1nc2c(C(=O)NCc3ccco3)cnn2c(C)c1Cc1ccc(F)cc1Cl	1	13.7	0.9	3.9	43.2
C=CCn1c(SCC(=O)c2[nH]c(C)c(C(=O)OC)c2C)nc2scc(-c3ccc(OC)c(OC)c3)c2c1=O	.	.	.	.	0.3
Cc1cc(C)nc(N=Nc2c(O)n(Cc3ccc(Cl)cc3)c3ccccc23)n1	.	.	.	.	20.1
CCOC(=O)c1ccc(NC(=O)CCc2ccc(CC)o2)cc1	0.4	19.0	0.8	60.1*	5.4
CC12CN3CC(C)(CN(C1)C3c1cc(Br)ccc1O)C2=O (configuration not stated)	1	52.2*	0.5	4.3	3.4
O=C(O)c1nccnc1C(=O)N1CCN(c2ccccc2)CC1	.	.	.	.	4.0
Cc1cc(=O)oc2cc(OCC(=O)N3CC(C)OC(C)C3)ccc12 (configuration not stated)	0.8	73.3*	0.3	19.4	16.2
CCC(=O)N1CCc2cc(S(=O)(=O)Nc3ccc4c(c3)OCCO4)ccc21	0.4	33.3	0.7	58.5*	3.7
Cc1ccc(NC(=O)COC(=O)c2cc(-c3cccs3)nn2-c2ccccc2)cc1[N+](=O)[O-]	.	.	.	.	9.8
CCOC(=O)C1CCCCN1Cc1cc(Cl)ccc1O (configuration not stated)	0.1	98.9*	0	94.3*	3.1
O=C(CSc1cc(Cl)ccc1Cl)NCC1CCCO1 (configuration not stated)	3.2*	73.9*	0.3	-215.7	2.4
Cc1ccccc1OCC(O)Cn1c(NCc2ccco2)nc2c1c(=O)n(C)c(=O)n2C (configuration not stated)	0.1	86.9*	0.1	92.6*	18.9
Cc1cc(C)nc(SCc2nc(N)nc(-c3ccccc3O)n2)n1	0.6	85.1*	0.1	35.8	6.3
CC(C)N(C(=O)Cn1c(-c2ccccc2Cl)nc2ccccc21)c1ccccc1	.	.	.	.	34.0*
CCC1S/C(=N/C(=O)NC2CCCCC2)NC1=O (configuration not stated)	.	.	.	.	18.4
CCOC(=O)c1ccc(NC(=O)CSc2nnc(COc3ccccc3)n2C)cc1	1	14.0	0.9	2.4	23.6
COc1ccc(S(=O)(=O)N2CCCCC2)cc1NC(=O)CSc1ncnc2ccccc12	.	.	.	.	4.8
Cc1ccc(S(=O)(=O)N2CCCN(S(=O)(=O)c3ccc4ccccc4c3)CC2)cc1	.	.	.	.	12.4
O=C(CN1N=C(c2ccccc2)CCC1=O)NCc1ccco1	.	.	.	.	7.1
COc1ccc(Nc2nnc(SCC(=O)/C=C3/N(C)c4ccccc4C3(C)C)s2)cc1	.	.	.	.	22.9
CC(C)CCn1c(SCCc2ccccc2)nc2c1c(=O)[nH]c(=O)n2C	0.1	50.4*	0.5	92.8*	1.0
Cc1cc(NC(=O)CSc2cn(CCNC(=O)c3ccc(Cl)cc3)c3ccccc23)no1	0.5	34.2	0.7	46.0	2.3
COc1ccc(C)cc1NC(=O)c1cnc2sccn2c1=O	1.1	3.5	1	-9.1	.
COC(=O)c1ccccc1NC(=O)Cn1ccnc1	0.2	99.5*	0	83.6*	5.5
SMILES	CYP2C9 act	CYP2C19 inh	CYP2C19 act	CYP2C9 inhib	Measles CPE
Cc1ccc(-c2noc(C3CCN(C(=O)Nc4ccc(C#N)cc4)CC3)n2)o1	0.4	83.3*	0.2	60.8*	35.4
COC(=O)c1c(-c2ccc(C)cc2)csc1NC(=O)Cc1ccc(OC)c(OC)c1	0.3	35.0	0.7	72.1*	23.5
Cc1ccccc1Cn1cnc2c(NS(C)(=O)=O)c(C)c(C)cc21	0.6	44.9	0.6	39.1	14.9
Cn1c(SCc2ccc(C#N)cc2)nnc1-c1cccc(Cl)c1	0.5	74.5*	0.3	47.0	.
O=[N+]([O-])c1cccc(/C=C/c2nc3ccc([N+](=O)[O-])cc3[nH]2)c1	1	8.6	0.9	4.5	6.6
CCCCNC(=O)c1onc(CSc2cccc3ccccc23)c1C(=O)O	0	57.7*	0.4	96.8*	15.3
CC1(C)C(=O)Nc2ccccc2N1C(=O)COc1ccc(S(=O)(=O)N2CCOCC2)cc1Cl	0.3	41.7	0.6	66.2*	29.7
O=C(NCc1cccc(Cl)c1)c1ccco1	0.9	57.2*	0.4	14.0	2.3
COC(=O)c1ccccc1NS(=O)(=O)c1ccc(O)c(C(=O)O)c1	0.1	8.9	0.9	90.6*	6.3
CCCCCn1nc(C)c2c(C)cc(=O)[nH]c21	.	.	.	.	25.3
Cc1ccc(Oc2ccc(-c3nnc(-c4ccccc4)o3)cc2[N+](=O)[O-])cc1C	.	.	.	.	7.5
Cc1nc2nc[nH]n2c(=O)c1NC(=O)c1c(-c2ccccc2Cl)noc1C	0.6	4.9	1	39.4	2.1
O=C(O)c1ccc(Cl)c(S(=O)(=O)N2CCCCCC2)c1	0.8	0.0	1	15.3	2.8
CCOC(=O)N1CCN(S(=O)(=O)c2ccc(C(=O)Nc3nc4ccccc4s3)cc2)CC1	0.6	1.5	1	45.0	19.4
O=C(Nc1ccc2c(c1)OCO2)C1CC(c2ccc(F)cc2)=NO1 (configuration not stated)	0.8	53.4*	0.5	20.6	5.8
C/C=C/C(=O)OCC(=O)Nc1cc([N+](=O)[O-])ccc1Cl	.	.	.	.	5.2
CCc1cccc(CC)c1NC(=O)CSc1nc2ccc(N3C(=O)C4C(C3=O)[C@H]3C=C[C@@H]4C3)cc2s1 (some centres not stated)	.	.	.	.	6.8
Cc1ccc(C(=O)NCCn2cc(SCC(=O)Nc3nnc(C)s3)c3ccccc32)cc1	0.2	60.0*	0.4	79.5*	7.2
CN1C(=O)c2ccc(C(=O)NCc3ccc4c(c3)OCO4)cc2C1=O	.	.	.	.	10.9
Cc1ccc(S(=O)(=O)N(C)C)cc1NC(=O)CSc1ncc(C(F)(F)F)cc1Cl	.	.	.	.	11.5
Cc1ccc(NC(=O)c2c(C)nn(-c3ccccc3)c2Cl)cc1	.	.	.	.	5.1
CCCc1cc(Nc2cccc(OC)c2)n2ncnc2n1	0.7	55.3*	0.4	33.9	10.1
COc1ccc(C(=O)C2CCN(S(=O)(=O)c3ccc4c(c3)OCCO4)CC2)cc1	0.9	98.1*	0	14.1	5.9
